# High-throughput results: PubChem, National Center for Advancing Translational Sciences (NCATS)
# This is a sample that favours compounds with a hit; in the whole collection about 18% have one here.
# IL1B secr inh: blocks inflammasome-driven IL-1 beta release | 360,000 tested, 4.7% active | THP-1 LPS/ATP IL-1B secretion, AlphaLISA, 16 h; active compounds read low | AID 743279 | activity change, % at 57.5 µM; in the data active means activity change below about -50%; inconclusive means mostly about -30% to -49%; further: on the % scale 0 is the no-effect control and ±100 the full control effect
#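 Secreted IL-1B measured by AlphaLISA bead assay after 16 h compound exposure of THP-1 cells; compounds (final up to 57.5 uM) added 1 h before LPS (250 ng/mL) and ATP (1.25 mM) stimulation; lower signal means less secretion.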
# HepG2 tox: HepG2 cytotoxicity, counter-screen for TGF-b inhibitors; Potency, µM (highest dose often 46.1 µM), inactives show at the top dose activity change, negative = cytotoxicity, hits mostly cytotoxic; 410,000 tested, 0.76% active; AID 588856; HepG2 CAGA-GFP viability, ATP luminescence, 18 h; further: potency means the concentration at half of the fitted maximal effect
#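 CellTiter-Glo luminescence gave cytotoxicity after 18 hours at 37 degrees C. The cells were HepG2 CAGA-GFP in 1% FBS DMEM, stimulated with 500 pg/mL TGF-beta after compound addition. %Activity was normalised to no-cell wells (complete cell-killing) and DMSO (no toxicity), and curves were fitted and classified.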
# TDP1 cell CPT: growth inhibition of DT40 Tdp1-/-;hTDP1 cells with camptothecin (screen for TDP1 inhibitors); Potency, µM (doses to about 46.2 µM), inactives show at the highest dose activity change, negative = growth inhibition, hits mostly inhibitors; 420,000 tested, 12% active; chicken DT40 Tdp1-/-;hTDP1 cells + 20 nM CPT, ATP luminescence, 48 h; further: potency means the concentration at half of the fitted maximal effect; on the % scale 0 is the no-effect control and ±100 the full control effect; nearly all actives have a fitted effect of over 55% in size
#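 Chicken DT40 Tdp1-/- cells stably complemented with human TDP1 were seeded at 400 cells/well in medium containing 20 nM camptothecin, exposed to pin-transferred compounds, and grown at 37 °C for at least 48 hr. Viability was read as ATP luminescence.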
# TDP1 block: inhibitors of human tyrosyl-DNA phosphodiesterase TDP1 | recombinant TDP1, AlphaScreen DNA substrate cleavage | Potency, µM (titrated, usually from 130 µM), inactives show top-dose activity change, negative = inhibition, hits mostly inhibitors | 350,000 tested, 0.28% active; further: potency means the concentration at half of the fitted maximal effect; on the % scale 0 is the no-effect control and ±100 the full control effect; nearly all actives have a fitted effect of over 40% in size
# Target sequence (Q9NUW8 whole entry, looked up): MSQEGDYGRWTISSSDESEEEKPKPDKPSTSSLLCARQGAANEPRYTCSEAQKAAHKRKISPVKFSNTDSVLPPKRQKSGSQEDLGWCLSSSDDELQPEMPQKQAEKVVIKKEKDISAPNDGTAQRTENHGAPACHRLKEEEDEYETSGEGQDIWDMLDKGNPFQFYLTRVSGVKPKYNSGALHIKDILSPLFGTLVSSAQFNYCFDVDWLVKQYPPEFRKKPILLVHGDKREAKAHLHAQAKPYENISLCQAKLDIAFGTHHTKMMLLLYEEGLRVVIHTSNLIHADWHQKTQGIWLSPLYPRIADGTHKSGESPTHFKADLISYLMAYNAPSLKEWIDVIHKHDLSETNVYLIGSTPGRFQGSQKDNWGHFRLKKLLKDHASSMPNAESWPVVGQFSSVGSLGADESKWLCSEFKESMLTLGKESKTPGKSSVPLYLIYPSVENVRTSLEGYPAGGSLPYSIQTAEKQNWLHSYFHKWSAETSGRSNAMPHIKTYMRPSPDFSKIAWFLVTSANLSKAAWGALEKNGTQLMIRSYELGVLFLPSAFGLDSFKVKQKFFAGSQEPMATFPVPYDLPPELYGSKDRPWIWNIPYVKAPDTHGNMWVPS
#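 E. coli-derived human Tdp1, 1 nM final. Cpd preinc 15 min RT; substrate 15 nM final, 5 min RT; AS bead mix 10 ug/ml final, 10 min RT. Signal loss = tyrosine-FITC cleavage. No-enzyme wells = max signal.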
# TGFb inhibitor: blocks TGF-b signaling; Potency, µM (titrated, usually from 46.1 µM), inactives show top-dose activity, negative = inhibition, hits mostly inhibitors; HepG2 CAGA-GFP TGF-b/SMAD3 reporter, GFP fluorescence, 18 h; TGF-beta stimulated, 500 pg/mL final; 410,000 tested, 1.2% active; further: potency means the concentration at half of the fitted maximal effect; on the % scale 0 is the no-effect control and ±100 the full control effect; nearly all actives have a fitted effect of over 65% in size
#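 HEPG2 CAGA-GFP cells (1000/well, DMEM with 1% FBS) were pre-incubated 2 h at 37 degrees C, given compound by pin tool, then stimulated with TGF-beta at 500 pg/mL final for 18 h before per-cell GFP fluorescence imaging.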
# TDP1 cell noCPT: qHTS for Inhibitors of human tyrosyl-DNA phosphodiesterase 1 (TDP1): qHTS in cells in absence of CPT. Potency, µM (doses to about 46.2 µM), for the others: at the top dose activity change, negative = growth inhibition, hits mostly inhibitors. DT40 Tdp1-/- hTDP1 cells, no CPT, ATP luminescence, 48 h. AID 686978, 2013. 420,000 tested, 15% active; further: potency means the concentration at half of the fitted maximal effect; on the % scale 0 is the no-effect control and ±100 the full control effect; nearly all actives have a fitted effect of over 55% in size
#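 No-CPT arm: Tdp1-/-;hTDP1 DT40 cells (400/well) plus compounds, incubated ≥48 hr at 37 °C. Readout CellTiter-Glo luminescence.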
# The depositor's hits bear a star; u = inconclusive; x = no result given; [ ] = dose if it differs, or a comment. Unless noted, the call rests on the fitted dose curve; in most records, active means well fitted curve in the direction sought with a large enough effect; inconclusive means small, poorly fitted or top-dose-only effect, or another doubt; inactive means no such curve, though single readings can be large; an effect the other way counts as inactive or inconclusive.
SMILES,IL1B secr inh,HepG2 tox,TDP1 cell CPT,TDP1 block,TGFb inhibitor,TDP1 cell noCPT
COc1ccc(OCC(=O)Nc2nc3cc4c(cc3s2)OCCO4)cc1,-3,1%,3%,0%,0%,-8%
NC(=O)c1nsc(C(=O)N(Cc2ccccc2Cl)C(C(=O)NCC2CCCO2)c2ccc(O)cc2)c1N (centres undefined),-2,-4%,8%,3%,22%,-12%
O=[N+]([O-])c1ccc(CS(=O)c2ccccc2)cc1 (centres undefined),12,-25%,-11%,x,u,-12%
CC1CCCC(NC(=O)CN2CCN(S(=O)(=O)c3cccs3)CC2)C1C (centres undefined),9,10%,-20%,0%[56.1 µM],-3%,7%
O=C(Nc1ccc(Br)cc1)C1CCCN(S(=O)(=O)c2cccnc2)C1 (centres undefined),7,-25%,23µM*,3%,-8%,26µM*
O=C(c1cccs1)N1CCN(S(=O)(=O)c2cccc(Cl)c2Cl)CC1,-21,-14%,u,0%,0%,-23%
CCOC(=O)c1c(C)[nH]c(C)c1S(=O)(=O)N1CCC(C(=O)Nc2ccc(OC)c(OC)c2)CC1,x,-40%,21%,6%,u,6%
COc1ccccc1N1CCN(Cc2cc(=O)c(OCC(=O)NC3CCCC3)co2)CC1,41,-10%,7%,-3%,-6%,-19%
C#CCCOC(=O)Nc1ccccc1,-3,5%,-21%,-1%,-3%,6%
O=C(c1ccccc1)c1ccc(OCCOCCN2CCN(Cc3ccccc3)CC2)cc1,u,-35%,23µM*,-5%,u,21µM*
COc1cccc2[nH]c3c(N4CCCC(C)C4)ncnc3c12 (centres undefined),-14,-38%,u,0%,u,23µM*
COC(=O)c1sc2nc3c(cc2c1N)C(=O)CC(C)(C)C3,-3,-1%,-20%,4%,-20%,-11%
CCOC(=O)c1ccc(N2C(=O)c3[nH]nc(-c4ccc(OCC)cc4)c3C2c2cccs2)cc1 (centres undefined),x,-20%,7.3µM*,2%,u,3.7µM*
Cc1ccc(C(=O)C(C)OC(=O)CN2C(=O)NC3(CCCC3)C2=O)cc1 (centres undefined),-7,7%,-9%,-1%,-7%,-4%
Cc1ccc(Cn2c(=O)n(Cc3ccc(C(=O)NC4CCN(Cc5ccccc5)CC4)cc3)c(=O)c3ccccc32)cc1,x,0%,7%,6%,3%,5%
CC12CC3(C)CC(C)(C1)CC(NC(=O)N1CCCC1)(C2)C3,-13,-18%,u,4%,-29%,13µM*
COc1ccc(NC(=O)COC(=O)CC2CCCC2)cc1Cl,-2,7%,0%,x,-11%,-24%
CC(=NO)C1CCC2C3CCC4CC(=NO)CCC4(C)C3C(C)(O)CC12C (centres undefined),24,-32%,u,x,-6%,15µM*
CCn1c(/C=C/c2c[nH]c3ccccc23)nc2ccccc2c1=O,35,-28%,u,3%,-4%,3.3µM*
COc1cccc(NC(=O)Nc2ccc3snnc3c2)c1,x,-41%,u,3%,u,u
CC(=O)c1cc(C#N)c(SCC(=O)OC(C)(C)C)nc1C,-25,4%,21µM*,1%,19%,u
Cc1cc2c(cc1S(=O)(=O)NCc1ccc(F)cc1)n(C)c(=O)c(=O)n2C,x,-6%,-21%,-1%,0%,u
COc1ccccc1Cn1c(-c2ccco2)nc2nc3ccccc3nc21,-19,2%,u,x,0%,u
COc1ccc(-c2nn(-c3ccccc3)cc2C(=O)Nc2nccs2)cc1,u,1%,u,12%,u,u
COC(=O)c1sc(-c2ccc(C(C)(C)C)cc2)cc1NC(=O)CCC(=O)O,8,-22%,16µM*,3%,-20%,u
SMILES,IL1B secr inh,HepG2 tox,TDP1 cell CPT,TDP1 block,TGFb inhibitor,TDP1 cell noCPT
Cc1cccc(NC(=O)CNC(=O)Cn2cc(C(F)(F)F)cc(Cl)c2=O)c1C,1,10%,-23%,0%,u,-6%
Cc1ccc(S(=O)(=O)NC(=O)C2(C)CCN2C(=O)c2cccc(F)c2)cc1 (centres undefined),0,0%,1%,x,-6%,4%
COc1ccc(-n2cnc(N)c2C(=O)c2cccc([N+](=O)[O-])c2)cc1,-3,-15%,16µM*,3%,5%,u
Cc1ccc(N2C(=O)N(Cc3cccc(Cl)c3)c3ccccc3S2(=O)=O)cc1,x,-18%,u,5%,0%,u
CS(=O)(=O)Nc1cccc(-c2cncnc2NCc2cccnc2)c1,x,x,13%,x,x,3%
CC(C)(C)[C@H]1C=C(C(=O)N2CCN(Cc3ccc4c(c3)OCO4)CC2)O[C@@H](OCc2ccc(CO)cc2)C1,-61*,2%,21µM*,5%,u,18µM*
CSc1ccc(CNCCCSc2ncccn2)cc1,-68*,-5%,u,x,0%,-22%
CCOc1ccc(C2CC(=O)Nc3c2c(=O)nc(SCc2ccccc2C)n3C)cc1OC (centres undefined),x,2%,9.2µM*,5%,-2%,5.8µM*
O=C(NCc1noc2ccccc12)Nc1ccc(F)cc1F,x,2%,16µM*,-4%,-10%,-69%
O=C(NCC1CCN(C(=O)c2ccc([N+](=O)[O-])cc2)CC1)C(=O)Nc1ccccc1,20,-4%,u,2%,3%,21µM*
Cc1ccc(C(=O)Nc2ccccc2N2CCN(C(=O)C(C)C)CC2)cc1C,-22,-6%,u,-3%,3%,13µM*
Cc1ccc(OCCNS(=O)(=O)c2ccc(N3CCCC3=O)cc2)cc1C,13,-1%,6.5µM*,4%,u,6.5µM*
COC(=O)c1c(-c2ccc3ccccc3c2)csc1NC(=O)Cc1ccc(OC)c(OC)c1,u,-5%,-74%,-2%,u,13µM*
CCCCCN1CC(=O)N2[C@@H](Cc3c([nH]c4ccccc34)C2(C)C)C1=O,35,-3%,u,x,2%,u
COc1ccc(CNCCCSc2ncccn2)c(OC)c1,-7,-5%,-2%,x,-3%,u
COc1ccc(C(=O)Nc2ccccc2N2CCCCC2)cc1[N+](=O)[O-],75,7%,u,4%,-14%,u
COc1ccc(C(CCN2CCOCC2)c2c(OC)cc(OC)c3ccc(=O)oc23)cc1 (centres undefined),-3,-19%,u,2%[56.1 µM],u,21µM*
COc1ccccc1-c1cnc(C(O)c2cc(C)ccc2C)[nH]1 (centres undefined),21,-25%,26µM*,x,-8%,u
Cc1nc2c3cc(F)ccc3n(Cc3ccccc3F)c2s1,8,1%,7.3µM*,5%,0%,u
Cc1cc(C)c(OCCNC(=O)c2ccccc2Sc2ccccc2C#N)c(C)c1,0,-28%,18µM*,-5%,-25%,u
